# Measurements as given in the supplement of paper PMC10105736.
# ± gives the standard deviation of the averaged measurements.
# B1: numb (protein)
# chain: MGNSSSHTHEPLERGFTRGKFGDVKNGKSASFRFSKKSPKKMDRLRRSFRDSFRRRKDRVPESSKPHQWQADEEAVRSATCSFSVKYLGCVEVFESRGMQVCEEALKVLRQSRRRPVRGLLHVSGDGLRVVDDETKGLIVDQTIEKVSFCAPDRNHERGFSYICRDGTTRRWMCHGFLACKDSGERLSHAVGCAFAVCLERKQRRDKECGVTMTFDTKNSTFTRTGSFRQQTLTERLAMATVGTNERSVDGPGSAMPGPPAATVKPFNPFAIERPHATPNMLERQSSFRLSTIGSQSPFKRQMSLRINDLPSNADRQRAFLTAAAGNPMQTPLRSVSPIAEVSPAKSAGADPLSAAAVAADSVSQLCQELSQGLSLLTQTDALLAAGEDLNFNNNRSINQNIIAAEKQVQHVHSYAPPTAQVTPRVASTTPTYQTLHSQSPSRSEQSIETSTELPNAEQWLGHVVRSTSPAAPKRPTYLANVGRAQTLASGTGAAVGGGGPDDPFDAEWVANVAAAKQLSPDLPIPSTARSPLARHSTNPFISPPKAPAQSFQVQL
# B2: Vha16-1 (protein)
# chain: MSSEVSSDNPIYGPFFGVMGAASAIIFSALGAAYGTAKSGTGIAAMSVMRPELIMKSIIPVVMAGIIAIYGLVVAVLIAGALEEPSKYSLYRGFIHLGAGLAVGFSGLAAGFAIGIVGDAGVRGTAQQPRLFVGMILILIFAEVLGLYGLIVAIYLYTK
# B3: cid (protein)
# chain: MPRHSRAKRAPRPSANNSKSPNDDDTAFRSPEPEDGTDYGLEFTTSQLTLQDNNRRSSTLRRDAGRRQPAARDSSTSGEEEDQENRYPTTRSPQTRRMTVQQESKTRAAGPVAAQNQTRRRKAANPMSRAKRMDREIRRLQHHPGTLIPKLPFSRLVREFIVKYSDDEPLRVTEGALLAMQESCEMYLTQRLADSYMLTKHRNRVTLEVRDMALMAYICDRGRQF
# B4: PGRP-LC (protein)
# chain: MPFSNETEMSQCSNAKRRVNDPLTGPKNCSTSSTDSGVILNDNVAAFRPEKETKDRGTGEGQFQSKSEEKTESKRISVEHTVNITTENVGKTSSPAVSIRSTTISVVSIDDNAIDSSSIDSDSEAEAEDYTVQKLGHQVTYPPNSSHLRDLNQGLTVISRHVAPGEAAVPPPNPLEAGIVAKQILNGNLAVATPTSPAGGATQGIGSIALTNSTDVTFGDKHFYEGPVTIQQFLIDNRDKWKPGEGPAGGQDNPAFNGGPSTNGSAPGSKHEDPAQTPPICPFLPNTVGRKAVTVTVVFVTLTFLLGIVLATTTNLFGKTLNQSKIRDDDDYRQNIPINSTIDLDNIGGGLILRFVERQQWLAQPPQKEIPDLELPVGLVIALPTNSENCSTQAICVLRVRLLQTYDIESSQKCDIAYNFLIGGDGNVYVGRGWNKMGAHMNNINYDSQSLSFAYIGSFKTIQPSAKQLSVTRLLLERGVKLGKIAPSYRFTASSKLMPSVTDFKADALYASFANWTHWS
# B5: Fs(2)Ket (protein)
# chain: MTSDIAMQLIAILEKTVSPDKNELLSAKNFLEQAAASNLPEFLKALSEILVNTANSAVARMAAGLQLKNHLTSKDEKVSQQYQDRWHQFPSEIRELIKNNILAALGTENTRPSCAAQCVAYVAVIELPINRWPMLIQTLVNKVVSEGSSEMHRESALEAIGYICQDIRFGVMENQSNDVLTAIIHGMRKVEPSNHVRLAATTALHNSLEFTKSNFEKDMERNFIMEVVCEATQCQDSQICVAALQCLVKIMTLYYQYMEPYMAQALFPITLAAMKSDNDAVALQGIEFWSNVCDEEIDLAIESQEATDQGRAPQRVSKHYARGALQFLTPVLVEKLTKQDECDDEDTWSPAKAASVCLMVLATCCEDEIVPHVLPFIKENIESPNWRFRDAAVMTFGSVLNGLETNTLKPLVEQAMPTLIRLMYDSSVIVRDTIAWTFGRICDIIPEAAINETYLQTLLECFVKSLKSEPRVAANVCWAFIGLSDAAWEAAVTNDGETPETYALSPYFEYIITQLLETTDRSDGAQANLRCAAYQALMDMIKNSPLDCYLVVQRTTLVILERLNQVMQMETQINNHSDRHQFNDLQSLLCATLQSVLRKVHEQDAPQISDAIMTALLTMFNSSAGKSGVVQEEAFLAVSTLVELLGAQFAKYMPAFKDFLVMGLKNFQEYQVCCAAVGLTGDIFRALKDLMVPYSNEIMTVLINNLTEPTIHRTVKPQVLSAFGDIALSIGNHFLPYLSMVLDMLRVASNLQTDANNFDMNEYINELRESILEAYTGIIQGLKGVDQTAHTDVMHMEPHLMHIISFIKRIAQEGDVSDSMLASAAGFIGDLCTSFGPRLYPLLDDAIITQFLAEGKRSKAQRTKMLCTWAVKEIKKINTQVITQ
# B6: CG9588 (protein)
# chain: MAAGTTTKERLERLINAKKQLEAQINRNGQILAANDNVGMSGPLVDAEGFPRNDIDVYQVRLARQTIICLQNDHKELMNQIQTLLNQYHSEIATTDPELVNRASALDLDSDRSPGGANITDLAPARAIVVVNLVSPDSPAERAGLCAGDAILRFGSINSGNFKGDLAQIGELVRNMQSQNVQLKVKRGEQQLDLILVPKTWSGRGLLGCNIVLPPEAMDH
# B7: wat (protein)
# chain: MDDPKIMNIMNGMKSLEDHCQLISDVKDESPMQMFYKDKGVFLTGGTGFFGKIIIEKLLRVTEVGQIYLLIRTKKGKDAFARIEDLFNDPVFAKMKQVNPKYRCQITIISGDCSLPGLGISADERETIMENVNIVLHSAATVRFDEKLKMAIAINVHGTKEIIKLAKEIVNLKALVHVSTAFAHCNMRHIQERFYSGTMSGENAFKLSECLDEHTLNTLTPTIIKGYPNTYTFTKVLAENVVQQSAQNLPVTIFRPGIVITTYREPVTGWIDNMYGPCGVIVGIGSGVLRVFTGDMDNKAHIVPVDMCVNALLASAWDIARNKYETPPIYNYVPDAENMVTWRRYMEDGFEYGCDIPMRKSIWYPRFTIVPHMWQYHILCFLYHTLPALVMDAIMVIIGKKPRMMKIYRKIHKLSNVLKYFSSNEFRFDNDNVRKLTEKLDDRDKRLFAFDMRDLDWTNLFRVSLYGLRLYVVKDDPSNIPESIKRYERLKVLHYTTLAVFYALAAWALYALLKLFL
# B8: Atx2 (protein)
# chain: MNNNSKRKTRPTGGGASGGISRYNSNDNSLRPTNNKAGAGGGNGGAAVRPSAQGVYNNTFFMHSATALVGSVVEVRLRSGNIYEGVFRTFSGNFDIALELPACIKSKNLPEEGKVPKHIIFPADTVVTIVAKDFDSQYATAGAFQTDGAISDKCNGARPDEKELEPWDSGANGDIDIELDSAANGWDPNEMFRKNENTFGVTSTFDDSLASYTVPLDKGDSLEFKEAEAKAEKLAAEIENNPTCRDRLDLENGDEEALFAAVERPSTEQDQRGDRGDRERNDRDREREERDRDRDRDRGNKPRGAGDFQLRETMSSDRYITKQTRSITGPQLSHVGMSSQGSGRDRDTRGDGSMMMQSGGGSGQGGSTQSTAALMLAGGLKGVGPAPSANASADSSSKYSGGSMVKRKTVPQGGKVMRNNVPTGGSNVSVSQGGNGNSVGQNKGGYQPSMGMPSQYSYQGNSQIMHGSSQYRNQSHMGGANKLNGDSNANTNKPLPQRQMRQYQGSQSNSSLNYGGEPQSLGKPVHGSHGGHPGQNSNSPPLQTAGPQQQQQQQQQQQQQQQQQQPPQQQQHQNIQPQGQNTQPARQVRTRDNQMQELRQFGQDFQLAPSNTSPPQQQQQQQQQQQQHQVQQQQQRALQQSASPPQQQQQQQQQQQHVVLHQVPQTHLHQAALSQPHYVPQQQPQQAPLPQQQHVPHHMQQKAQQQQLVETQHQHVQKQHQSQPQVQQPPPQLLQDPSQQPLPIYHTMPPPQTSPVVVTSPVLLEQPPPQPMPVVQQQQTQQLATPKPEVSPAPPSSNTTTPTGIASTPTAGVIASAGSEKTTPAAPTPTSNSATVPTGTAATAGGATGTTPVVKKHVLNPSAKPFTPRGPSTPNPSRPHTPQTPVPMTNIYTTTGGHVPPAANQPIYVMQPQHPFPPQTHPQAGQPPRLRRSNYPPMAASQMHVSASAATGQPLITAGPIPQFIQYGHAPHQQQFQSHTYAPMQMRVYPDQPQQLQFMTQTPQSTTPSPGQPHQQFHPPPQPSPAGGGPQPAFTPPTQAATYQLMCVHPQSLLANHYFPPPTPQHPQQNQQQYQIVMQQHQPQ
# B9: Cyp12e1 (protein)
# chain: MLSTQWNANKQISRQIYQLCRGLAQKATAVNLEEAKPYADIPGPSKLQLIRAFLPGGLYKNLPVHEMFLDMNRQYGSIFRMPSVAGTDLVLTMNPQDYEVIFRNEGQYPYRRSFEVMDYFKRVHRREVFDGYDGLTSGNGPAWGKMRTAVNPILLQPRNAKLYMTNLVQVSDEFLERIRIIRDPVTQEMPDDFAVDIRHLVIESICSVALNTHLGLLGEQRNNKDIQKLVLALQDVVELGFQLDIMPAFWKYLPMPNFKKLMRSLDTITDFCYFHIGNALKRIEEDAKAGTLNEIGLETSLLEKLARFDRQTAVIIAMDLLFAGADPTLVTLGGILFSLSKSPDKQARLLEEIRGILPNKDSSLTIENMRNLPYLRACIKEGIRMYPIGPGTLRRMPHDVVLSGYRVVAGTDVGIAANYQMANMEQFVPKVREFIPERWLRDESNSHLVGETATPFMYLPFGFGPRSCAGKRIVDMMLEIAISRLVRNFKIGFDYPIENAFKAQFFVQPNIPFKFKFIERNE
# B10: Dsp1 (protein)
# chain: MEHFHQIQQTIQHYQQQLAAQQQQQVQQQQLQQHQVVVQQNQQQAHQNSSNTTAGVGTQQLFTYKMASSFPNPATTMAQVVATSNAAGTTGYDYRLNMAQAAAAAAVPGSQWWYSAANQGQVDANTAAQLQHQQQQQQQQQQQQQQQHQQQQQMQQQQQQQNVINSASPMSRVKADAKPRGRMTAYAYFVQTCREEHKKKHPDETVIFAEFSRKCAERWKTMVDKEKKRFHEMAEKDKQRYEAEMQNYVPPKGAVVGRGKKRKQIKDPNAPKRSLSAFFWFCNDERNKVKALNPEFGVGDIAKELGRKWSDVDPEVKQKYESMAERDKARYEREMTEYKTSGKIAMSAPSMQASMQAQAQKAALLAAAAQQQHQQLEEQHDDDDGDGDDDENQ
# B11: Nup54 (protein)
# chain: MSFFGSNTSLGATSTPAKTTGGLFGSPFGGTAATSQPAPAFGAQATSTPAFGAQPATSAFGAGSAFGATAAAPAFGAATGTSAFGGSAFGSTPAFGAATTTTAGTGLGGGGFGGFGAAPATSQAGLFGAPATSAAPPAFSGFGQQAAASTAPASGFSGFGTTTTSAPAFGGFGTSQSTGFGGGAFGSTFGKPANTTVTPGFGGFGGTSFMLGQPQQQPAPISADEAFAQSILNVSIFGDERDKIVAKWNYLQATWGTGKMFYSQSAAPVDITPENVMCRFKAIGYSRMPGKDNKLGLVALNFCRELSAVKPHQQQVIQTLHSLFGSKPNMLVHIDSIKELENKKCQIVIYVEEKLQHAPNESKRILATELSNYLNQATLKPQLNNLGVVEALALVLPDEDQLREYLENPPRGVDPRMWRQANSDNPDPTLYIPVPMVGFNDLKWRVKCQEQETDTHALYIKKVESELTELKKRHATATAKILEHKRKLAELSHRILRIIVKQECTRKVGTSLTPEEEALRTKLQNMLAVVSAPTQFKGRLSELLSQMRMQRNQFAANGGAEYALDKEAEDEMKTFLTMQQRAMEVLSDTVNKDLRALDVIIKGLPELRQS
# Key:
# Assay in all cases: MAPPIT interaction score (arbitrary units); higher = stronger binary interaction signal, active = hit call of the paper;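 active = MAPPIT score above the 99th percentile of random reference set scores in the same batch; inactive = at or below it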
# [1] = biological target: Past1; conditions: MAPPIT configuration: N-N; pair source set: Lit-BM-16
# [2] = biological target: Rm62; conditions: MAPPIT configuration: N-N; pair source set: Curagen_high_conf
# [3] = biological target: ktub; conditions: MAPPIT configuration: N-N; pair source set: Curagen_high_conf
# [4] = biological target: mira; conditions: pair source set: Lit-BM-16
# [5] = biological target: PIG-C; conditions: MAPPIT configuration: N-C; pair source set: screen_3
# [6] = biological target: Tsp96F; conditions: MAPPIT configuration: N-C; pair source set: screen_4
# [7] = biological target: Osi8; conditions: MAPPIT configuration: N-C; pair source set: RRS
# [8] = biological target: PGRP-LC; conditions: pair source set: Lit-BM-16
# [9] = biological target: PCID2; conditions: MAPPIT configuration: N-N; pair source set: Lit-BS-16
# [10] = biological target: PGRP-LE; conditions: MAPPIT configuration: N-N; pair source set: Curagen_low_conf
# [11] = biological target: Or49b; conditions: MAPPIT configuration: N-N; pair source set: DPIM
# [12] = biological target: Su(var)2-10; conditions: MAPPIT configuration: N-N; pair source set: DPIM
# [13] = biological target: Pak3; conditions: MAPPIT configuration: N-C; pair source set: RRS
# [14] = biological target: PAN3; conditions: pair source set: RRS
# [15] = biological target: Nup62; conditions: MAPPIT configuration: N-N; pair source set: Finley_Y2H
# [16] = biological target: PHDP; conditions: MAPPIT configuration: N-N; pair source set: Curagen_low_conf
# 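Further: HEK293T cells with Epo stimulation, STAT-responsive firefly luciferase reporter, fold induction versus unstimulated cells divided by the larger fold induction of two negative controls lacking either bait or prey.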
binder,measurement,setting,value
B1,MAPPIT interaction score,[1],0.0235 (inactive)
same,MAPPIT interaction score,[2],-0.368 (inactive)
same,MAPPIT interaction score,[3],-1.3 (inactive)
same,MAPPIT interaction score,[4]; MAPPIT configuration: N-C,1.17 (inactive)
same,MAPPIT interaction score,[4]; MAPPIT configuration: N-N,-0.252 (inactive)
B2,MAPPIT interaction score,[5],0.119 (inactive)
same,MAPPIT interaction score,[6],0.231 (inactive)
B3,MAPPIT interaction score,[7],-0.541 (inactive)
B4,MAPPIT interaction score,[8]; MAPPIT configuration: N-C,-0.131 (inactive)
same,MAPPIT interaction score,[8]; MAPPIT configuration: N-N,2.43 ± 0.6
B5,MAPPIT interaction score,[9],0.0886 (inactive)
B6,MAPPIT interaction score,[10],0.614 (inactive)
B7,MAPPIT interaction score,[5],1.02 (inactive)
B8,MAPPIT interaction score,[11],-0.465 (inactive)
same,MAPPIT interaction score,[12],0.0668 (inactive)
B9,MAPPIT interaction score,[13],2.68 (inactive)
B10,MAPPIT interaction score,[14]; MAPPIT configuration: N-C,0.573 (inactive)
same,MAPPIT interaction score,[14]; MAPPIT configuration: N-N,0.707 (inactive)
B11,MAPPIT interaction score,[15],5.79 (active)
same,MAPPIT interaction score,[16],-0.274 (inactive)
